The source of these data is PubChem BioAssay (EPA / NIEHS).

Each structure is given as a SMILES string. Some structures have more than one record in an assay (separate samples or runs), and their calls can disagree. Calls of active or inactive are those of the source. The calls were made as follows: active = hit-call score of the fitted dose curve at least 0.9, where 1 is the maximum; inactive = score below 0.9.

Read-out in the assay: Macrophage colony-stimulating factor (MCSF), CSF1 (gene 1435)
Briefly: BSK_LPS_MCSF: BioMAP Diversity Plus: LPS Assay for Macrophage colony-stimulating factor (MCSF) Biomarker Activity (AID 2283083). The following applies: primary human HUVEC with PBMC; actives raise or lower the signal. How it is done:
BSK_LPS is a cell-based, multiplexed-readout assay that uses umbilical vein endothelium and peripheral blood mononuclear cells, a human vascular primary cell co-culture, with measurements taken at 24 hours after chemical dosing in a 96-well plate.BSK_LPS_MCSF is an assay component measured in the BSK_LPS assay. It measures M-CSF antibody related to regulation of gene expression using ELISA technology.Data from the assay component BSK_LPS_MCSF was analyzed into 1 assay endpoint. This assay endpoint, BSK_LPS_MCSF, was analyzed with bidirectional fitting relative to DMSO as the negative control and baseline of activity. Using a type of binding reporter, gain or loss-of-signal activity can be used to understand changes in the signaling as they relate to the gene CSF1. Furthermore, this assay endpoint can be referred to as a primary readout, because this assay has produced multiple assay endpoints where this one serves a signaling function. To generalize the intended target to other relatable targets, this assay endpoint is annotated to the cytokine intended target family, where the subfamily is colony stimulating factor.
The levels of cell surface (or secreted, indicated by the prefix "s") biomarker endpoints were measured by ELISA. Overt cytotoxicity to cells in confluent adherent cultures (all systems other than the BT system) was assessed by measuring total protein levels using sulforhodamine B (SRB) staining in parallel cultures at the time of biomarker measurements, indicated as SRB endpoints. For proliferation assays for adherent cell types, individual cell types are cultured at sub-confluence and relative cell numbers quantified by SRB staining at time points optimized for each system (48 h: 3C and CASM3C systems; 72 h: BT and HDF3CGF systems; 96 h: SAg system). SRB was performed by staining cells with 0.1% SRB after fixation with 10% TCA and reading wells at 560 nm.Viability and proliferation of PBMC (T cells) was quantified by Alamar Blue reduction for the SAg and BT systems. For PBMC viability (referred to as PBMC Cytotoxicity within the assay endpoint names), cells were plated (75,000/well in a 96-well plate) and then chemical samples added for 1 h before addition of activators, SEB and TSST-1 (20 ng/mL final concentration each). Cells were incubated for 90 h. Then, Alamar Blue (20 uL/well) (Invitrogen, Cat DAL1100) was added for 6 h, and the plates were read with a fluorescence microplate reader at 546/580 nm (excitation/emission). For PBMC proliferation, cells were plated and activated as above but incubated for only 16 h prior to addition of Alamar Blue. Plates were read after 6 h.
On to `Cc1ccc(N)cc1N`, for which the outcome was inactive. The term AC50 denotes the midpoint of the concentration-response curve, whichever way the signal moves. As to `C=CC(=O)OCC(F)(F)C(F)F`, the outcome was inactive and the AC50 was 30 µM (active). Turning to `Cc1ccc2c(c1N)C(=O)c1ccccc1C2=O`, the result was inactive. On to `Nc1cc2c3c(c1)C(c1ccccc1)=N[C@@H](NC(=O)c1cccnc1)C(=O)N3CC2`, for which the outcome was inactive.

`O=P(OCC(Br)CBr)(OCC(Br)CBr)OCC(Br)CBr` (stereo not given): the result was inactive.

Take `CCCCN(CCCC)N=O`: the outcome was inactive. Regarding `Cc1ccc(O)cc1C`, the outcome was inactive.

As for `CCOS(=O)(=O)OCC`, the outcome was inactive.

With `Nc1ccc([N+](=O)[O-])cc1Cl`, the result was inactive. As for `Cc1c([N+](=O)[O-])cc2c(c1[N+](=O)[O-])C(C)(C)CC2(C)C`, the result was inactive.

As to `O=[N+]([O-])c1ccccc1`, the outcome was inactive. Same read-out and setting: next, `CCOP(=S)(OCC)SCS(=O)(=O)CC`: “inactive”; `COC(=O)C(F)(F)C(F)(F)OC(F)(C(F)(F)F)C(F)(F)OC(F)=C(F)F` (stereo not given): “inactive”; `c1nc[nH]n1`: “inactive”. For `O=c1ssc(Cl)c1Cl`, the AC50 was 4.28 µM (active). In the case of `CCOc1ccc(C(C)(C)COCc2cccc(Oc3ccccc3)c2)cc1`, the result was inactive.

For `OCC(F)(F)OC(F)(F)C(F)(F)OC(F)(F)C(F)(F)OC(F)(F)CO`, the outcome was inactive.

As for `Nc1ccc2ccccc2c1`, the outcome was inactive. For the compound `OCC1CO1` (stereo not given), the result was inactive. Consider `CCC(C)(C)c1ccc(O)cc1`, for which the outcome was inactive. As to `CCOP(=S)(Oc1ccc([N+](=O)[O-])cc1)c1ccccc1` (stereo not given), the AC50 is 13.7 µM (active). Regarding `O=C(O)C(F)(F)OC(F)(F)C(F)(F)OC(F)(F)F`, the outcome was inactive.

Turning to `ClC(Cl)(Cl)c1ccccc1`, the outcome was inactive. Consider `CC(C)(C)c1ccccc1OP(=O)(Oc1ccccc1)Oc1ccccc1`, for which the AC50 was 20 µM (active). As to `O=P1(N(CCCl)CCCl)NCCCO1` (stereo not given), the result was inactive. On the same count and under the same terms, next, `CC(Cc1ccc(OCC(=O)O)cc1)NCC(O)c1csc(C(F)(F)F)n1` (stereo not given): “inactive”; `O=S(=O)(F)C(F)(F)C(F)(F)C(F)(F)C(F)(F)C(F)(F)C(F)(F)C(F)(F)C(F)(F)F`: “inactive”. On to `COCCOCCO`, for which the result was inactive. Consider `CCCCOCCOP(=O)(OCCOCCCC)OCCOCCCC`, for which the result was inactive. Turning to `[N-]=[N+]=[N-]`, the outcome was inactive.

For `CC(Cl)CN(C)C` (stereo not given), the result was inactive. As to `O=C(O)C(F)(F)C(F)(F)C(=O)O`, the outcome was inactive. Same read-out and setting: as for `CCCCc1ccccc1`, the entry is “inactive”. The same measure, in the same setting: as for `Cc1cccc(N)c1`, the entry is “inactive”; as for `O=C(O)C(F)(F)OC(F)(F)C(F)(F)OC(F)(F)C(=O)O`, “inactive”. Same read-out and setting: as for `CCOP(=S)(OCC)SCSCC`, the entry is “inactive”. As for `O=C(O)C=CC(F)(C(F)(F)F)C(F)(F)F`, the result was inactive.

For `CCCCCCCc1ccc(O)cc1`, the concentration at half-maximal activity (AC50) is 32 µM (active). Take `COP(=O)(CCC(=O)NCO)OC`: the result was inactive.
